Common to all, as to details: mRNA level, 48 h; actives raise or lower the signal
Read-out in assay [1]: Cytochrome P450 3A7 (Homo sapiens) (UniProt P24462)
The assay can be described thus: LTEA_HepaRG_CYP3A7: Life Technologies and Expression Analysis (LTEA) Assay for CYP3A7 using HepaRG (AID 2283492). The essentials:
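Human HepaRG liver cells, 48 h post-plating, switched to serum-free induction medium and exposed in duplicate for 48 h. Dosing: 100 uM top, half-log dilutions, 8 points, 0.5% DMSO vehicle. Read-out: CYP3A7 mRNA, gain or loss fitted against DMSO baseline.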

Read-out in assay [2]: CYP3A5 (gene 1577)
Nature of the assay: LTEA_HepaRG_CYP3A5: Life Technologies and Expression Analysis (LTEA) Assay for CYP3A5 using HepaRG (AID 2283493). Put shortly:
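mRNA induction or loss of CYP3A5 assessed in HepaRG after 48 h dosing, 100 uM top concentration, duplicate wells; TaqMan qRT-PCR with ACTB, GAPDH, POLR2A normalization; 0.5% DMSO as negative control.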

Read-out in assay [3]: Fatty Acid-Binding Protein 1 (FABP1), FABP1 (gene 2168)
The assay can be described thus: LTEA_HepaRG_FABP1: Life Technologies and Expression Analysis (LTEA) Assay for Fatty Acid-Binding Protein 1 (FABP1) using HepaRG (AID 2283494). Put shortly:
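Differentiated human HepaRG cells exposed 48 h in serum-free induction medium to eight half-log concentrations up to 100 uM (0.5% DMSO), duplicate. FABP1 mRNA by qRT-PCR, normalised to ACTB, GAPDH, POLR2A; bidirectional fitting against DMSO.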

Read-out in assay [4]: Cytochrome P450 4A22 (Homo sapiens) (UniProt Q5TCH4)
Nature of the assay: LTEA_HepaRG_CYP4A22: Life Technologies and Expression Analysis (LTEA) Assay for Cytochrome P450 4A22 (CYP4A22) using HepaRG (AID 2283495). The essentials: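 Readout is CYP4A22 transcript induction or loss, quantified by qRT-PCR and normalized to ACTB, GAPDH and POLR2A. Human HepaRG cells receive test chemicals for 48 h at eight half-log concentrations from 100 uM in 0.5% DMSO.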

Read-out in assay [5]: Cytochrome P450 7A1 (Homo sapiens) (UniProt P22680)
Nature of the assay: LTEA_HepaRG_CYP7A1: Life Technologies and Expression Analysis (LTEA) Assay for Cytochrome P450 7A1 (CYP7A1) using HepaRG (AID 2283496). Put shortly: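 Gene expression endpoint in human HepaRG liver cells treated for 48 h with test chemicals (up to 100 uM, 0.5% DMSO). Values come from bidirectional concentration-response fitting versus DMSO.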

Read-out in assay [6]: Glutamate-cysteine ligase catalytic (GCLC), GCLC (gene 2729)
The assay can be described thus: LTEA_HepaRG_GCLC: Life Technologies and Expression Analysis (LTEA) Assay for Glutamate-cysteine ligase catalytic (GCLC) using HepaRG (AID 2283498). Put shortly:
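Differentiated HepaRG cells exposed 48 h in serum-free induction medium, eight-point half-log series topping at 100 uM in 0.5% DMSO, duplicates. GCLC mRNA by qRT-PCR normalized to ACTB, GAPDH and POLR2A, fitted bidirectionally versus DMSO.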

Read-out in assay [7]: growth arrest and DNA damage 45 (GADD45G), GADD45G (gene 10912)
The assay can be described thus: LTEA_HepaRG_GADD45G: Life Technologies and Expression Analysis (LTEA) Assay for growth arrest and DNA damage 45 (GADD45G) using HepaRG (AID 2283499). Put shortly: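 Gain or loss of GADD45G mRNA, quantified by TaqMan qRT-PCR against three housekeeping genes, is fitted in both directions relative to 0.5% DMSO. Human HepaRG cultures receive test chemical for 48 h at up to 100 uM.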

Read-out in assay [8]: Glutamate-cysteine ligase regulatory (GCLM), GCLM (gene 2730)
The assay can be described thus: LTEA_HepaRG_GCLM: Life Technologies and Expression Analysis (LTEA) Assay for Glutamate-cysteine ligase regulatory (GCLM) using HepaRG (AID 2283500). Put shortly:
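Human liver HepaRG cultures receive test chemicals for 48 hours at up to 100 uM in 0.5% DMSO. GCLM expression is measured by qRT-PCR and analysed for increases or decreases against vehicle.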

Read-out in assay [9]: Glutathione S-transferase M3 (GSTM3), GSTM3 (gene 2947)
The assay can be described thus: LTEA_HepaRG_GSTM3: Life Technologies and Expression Analysis (LTEA) Assay for Glutathione S-transferase M3 (GSTM3) using HepaRG (AID 2283501). The essentials:
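HepaRG, plated 48 h, then serum-free induction medium; test chemical 48 h, duplicate; 100 uM top, half-log x8, 0.5% DMSO. Read-out: GSTM3 mRNA (TaqMan qRT-PCR, Fluidigm array). Bidirectional fit vs DMSO.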

Read-out in assay [10]: Heat shock 70 kDa protein 1 (HSPA1A), gene 3303
The assay can be described thus: LTEA_HepaRG_HSPA1A: Life Technologies and Expression Analysis (LTEA) Assay for Heat shock 70 kDa protein 1 (HSPA1A) using HepaRG (AID 2283502). The essentials: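 HSPA1A induction in human HepaRG liver cells is measured after 48 h of chemical treatment (100 uM maximum, 0.5% DMSO vehicle). Expression comes from qRT-PCR normalized to endogenous controls.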

Read-out in assay [11]: Hypoxia-inducible factor 1-alpha (Homo sapiens) (UniProt Q16665)
The assay can be described thus: LTEA_HepaRG_HIF1A: Life Technologies and Expression Analysis (LTEA) Assay for Hypoxia-inducible factor 1 (HIF1A) Trancription factor using HepaRG (AID 2283503).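 Also: HIF1A transcript by TaqMan qRT-PCR normalized to ACTB GAPDH and POLR2A.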 Put shortly:
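HepaRG, 48 h exposure, 8-pt half-log series from 100 uM, 0.5% DMSO vehicle, duplicates. Readout: HIF1A transcript by qRT-PCR (Fluidigm array), housekeeping-normalised. Bidirectional curve fit vs DMSO baseline.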

Read-out in assay [12]: 3-Hydroxy-3-Methylglutaryl-CoA Synthase 2 (HMGCS2), HMGCS2 (gene 3158)
The assay can be described thus: LTEA_HepaRG_HMGCS2: Life Technologies and Expression Analysis (LTEA) Assay for 3-Hydroxy-3-Methylglutaryl-CoA Synthase 2 (HMGCS2) using HepaRG (AID 2283504). Put shortly:
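HepaRG, plated 48 h then switched to serum-free induction media; cmpd 8-pt, max 100 uM, 1/2-log, 0.5% DMSO, n=2, 48 h. HMGCS2 mRNA by Fluidigm TaqMan qRT-PCR, ACTB/GAPDH/POLR2A norm; bidirectional fit vs DMSO.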

Read-out in assay [13]: HGF (gene 3082)
The assay can be described thus: LTEA_HepaRG_HGF: Life Technologies and Expression Analysis (LTEA) Assay for Hepatocyte Growth Facto (HGF) using HepaRG (AID 2283505). Put shortly: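 Read-out is HGF transcript level by qRT-PCR, normalized to three housekeeping genes, fitted bidirectionally against 0.5% DMSO vehicle. Human HepaRG cells received test chemicals for 48 h at up to 100 uM.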

Read-out in assay [14]: Insulin Like Growth Factor 1 (IGF1), IGF1 (gene 3479)
The assay can be described thus: LTEA_HepaRG_IGF1: Life Technologies and Expression Analysis (LTEA) Assay for Insulin Like Growth Factor 1 (IGF1) using HepaRG (AID 2283506). The essentials:
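Using human HepaRG liver cells, IGF1 transcript induction or suppression is measured 48 h after dosing across eight concentrations capped at 100 uM. Values derive from bidirectional concentration-response fitting with DMSO as baseline.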

Read-out in assay [15]: Intercellular Adhesion Molecule 1 (ICAM1), ICAM1 (gene 3383)
Nature of the assay: LTEA_HepaRG_ICAM1: Life Technologies and Expression Analysis (LTEA) Assay for Intercellular Adhesion Molecule 1 (ICAM1) using HepaRG (AID 2283507). The essentials:
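Readout is qRT-PCR mRNA level, normalized to three housekeeping genes and fitted bidirectionally against 0.5% DMSO vehicle. Human HepaRG cultures received compound for 48 h, top concentration 100 uM with half-log dilutions.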

Read-out in assay [16]: Insulin-like growth factor-binding protein 1 (IGFBP1), IGFBP1 (gene 3484)
The assay can be described thus: LTEA_HepaRG_IGFBP1: Life Technologies and Expression Analysis (LTEA) Assay for Insulin-like growth factor-binding protein 1 (IGFBP1) using HepaRG (AID 2283508). The essentials:
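Thawed HepaRG cells are plated for 48 h, switched to serum-free induction medium, then dosed in duplicate for another 48 h (100 uM top, half-log steps). Lysates in RLT go to qRT-PCR, and gain or loss of signal is fitted relative to vehicle.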

Read-out in assay [17]: Interleukin 6 (IL6), IL6 (gene 3569)
Nature of the assay: LTEA_HepaRG_IL6: Life Technologies and Expression Analysis (LTEA) Assay for Interleukin 6 (IL6) using HepaRG (AID 2283509). The essentials:
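HepaRG cells exposed in duplicate for 48 h to eight half-log concentrations, top 100 uM, in 0.5% DMSO serum-free induction medium. mRNA measured by qRT-PCR, normalized to ACTB, GAPDH and POLR2A. Bidirectional fit versus DMSO.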

Read-out in assay [18]: Interleukin 6 Receptor (IL6R), IL6R (gene 3570)
Nature of the assay: LTEA_HepaRG_IL6R: Life Technologies and Expression Analysis (LTEA) Assay for Interleukin 6 Receptor (IL6R) using HepaRG (AID 2283510).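 As to AC50: TaqMan qRT-PCR signal normalized to ACTB GAPDH and POLR2A housekeeping genes.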 The essentials:
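Concentration-response in human liver HepaRG cells: eight concentrations from 100 uM downward by half-logs, 48 h exposure, 0.5% DMSO vehicle. IL6R mRNA change measured by qRT-PCR and fitted in both directions relative to vehicle.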

Read-out in assay [19]: Potassium channel subfamily K member 1 (KCNK1), KCNK1 (gene 3775)
The assay can be described thus: LTEA_HepaRG_KCNK1: Life Technologies and Expression Analysis (LTEA) Assay for Potassium channel subfamily K member 1 (KCNK1) using HepaRG (AID 2283511). The essentials: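 Differentiated HepaRG cells, 48 h exposure in serum-free induction medium with 0.5% DMSO; 8 concentrations, half-log from 100 uM, duplicate. KCNK1 mRNA by qRT-PCR, normalized to ACTB, GAPDH, POLR2A; bidirectional fit vs DMSO.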

Read-out in assay [20]: Glutathione S-Transferase (GSTA2), GSTA2 (gene 2939)
The assay can be described thus: LTEA_HepaRG_GSTA2: Life Technologies and Expression Analysis (LTEA) Assay for Glutathione S-Transferase (GSTA2) using HepaRG (AID 2283497). Put shortly: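 Differentiated human HepaRG cells were exposed in duplicate for 48 h in serum-free induction medium, 8 points from 100 uM top in half-log steps, 0.5% DMSO. GSTA2 mRNA was measured by TaqMan qRT-PCR, normalized to ACTB, GAPDH and POLR2A; bidirectional fit versus DMSO.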

Molecules are shown by their SMILES. Several values for one entry are separate records, joined by “and”; a condition that tells them apart may be missing. Equal entries are not always repeated. A structure can be active in one record and inactive in another. Activity calls are given as the source filed them. The calls were made as follows: active = hit-call score of the fitted dose curve at least 0.9, where 1 is the maximum; inactive = score below 0.9.

Sequence of Hypoxia-inducible factor 1-alpha (Homo sapiens) (Q16665 whole entry, looked up): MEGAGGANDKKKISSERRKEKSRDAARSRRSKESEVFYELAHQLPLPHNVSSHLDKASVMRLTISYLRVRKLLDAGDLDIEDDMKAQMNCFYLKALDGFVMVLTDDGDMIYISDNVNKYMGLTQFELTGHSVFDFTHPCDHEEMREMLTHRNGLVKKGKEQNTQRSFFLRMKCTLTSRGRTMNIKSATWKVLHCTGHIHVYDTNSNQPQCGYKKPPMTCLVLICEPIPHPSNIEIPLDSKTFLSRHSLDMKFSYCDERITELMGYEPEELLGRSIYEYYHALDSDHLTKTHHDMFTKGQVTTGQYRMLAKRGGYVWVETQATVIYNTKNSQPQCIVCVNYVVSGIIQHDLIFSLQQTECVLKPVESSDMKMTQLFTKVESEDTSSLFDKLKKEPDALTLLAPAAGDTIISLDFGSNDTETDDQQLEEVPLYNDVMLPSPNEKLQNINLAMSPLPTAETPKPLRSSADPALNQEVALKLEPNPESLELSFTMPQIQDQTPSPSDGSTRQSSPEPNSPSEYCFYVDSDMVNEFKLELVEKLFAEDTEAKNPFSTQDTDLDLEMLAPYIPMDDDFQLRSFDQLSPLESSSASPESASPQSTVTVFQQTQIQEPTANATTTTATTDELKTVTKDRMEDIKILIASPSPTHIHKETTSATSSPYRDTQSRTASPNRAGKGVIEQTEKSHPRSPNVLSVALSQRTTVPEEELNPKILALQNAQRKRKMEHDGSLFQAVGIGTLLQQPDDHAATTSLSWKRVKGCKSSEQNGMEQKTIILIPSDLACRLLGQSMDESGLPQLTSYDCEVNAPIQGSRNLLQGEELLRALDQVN
Sequence of Cytochrome P450 3A7 (Homo sapiens) (P24462 whole entry, looked up): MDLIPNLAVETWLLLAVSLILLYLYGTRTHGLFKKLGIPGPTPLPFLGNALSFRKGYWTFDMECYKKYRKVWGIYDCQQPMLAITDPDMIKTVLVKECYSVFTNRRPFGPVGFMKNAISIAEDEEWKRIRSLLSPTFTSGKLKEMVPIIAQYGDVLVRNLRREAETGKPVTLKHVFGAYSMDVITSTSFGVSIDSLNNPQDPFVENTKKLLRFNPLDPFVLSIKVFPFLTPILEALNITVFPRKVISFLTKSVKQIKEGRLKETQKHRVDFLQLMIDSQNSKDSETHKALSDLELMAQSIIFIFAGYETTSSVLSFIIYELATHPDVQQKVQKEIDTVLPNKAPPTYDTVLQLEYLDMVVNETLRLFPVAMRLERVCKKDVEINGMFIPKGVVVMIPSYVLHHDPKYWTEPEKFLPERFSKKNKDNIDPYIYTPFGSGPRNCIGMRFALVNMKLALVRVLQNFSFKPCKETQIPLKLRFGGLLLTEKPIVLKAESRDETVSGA

The AC50 is the concentration giving half of the maximal activity seen. `Oc1cc(Cl)ccc1Oc1ccc(Cl)cc1Cl`: the compound was called inactive in assay [1], in assay [2], in assay [3], in assay [4], in [5] and in assay [6]. Moreover, the compound was called inactive in [7], in assay [8], in assay [9], in assay [10], in [11] and in [12]. For the same compound, the result in assay [13], in assay [14], in assay [15], in assay [16], in [17] and in assay [18] was inactive. Further, the outcome in assay [19] was inactive. The AC50 in [2] was 51 µM (active); in assay [3], 88.9 µM (active); in assay [4], 51 µM (active) and 76.4 µM (active); in [5] it was 72.8 µM (active); in assay [7] it was 51 µM (active); in [8] it was 89.6 µM (active). The AC50 in [11] was 79 µM (active); in assay [12], 82.8 µM (active); in assay [13] it was 51 µM (active); in [14], 69 µM (active); in assay [16], 71.9 µM (active); in [17] it was 81.3 µM (active). Moreover, the AC50 in assay [18] was 51 µM (active).

For `O=C(O)COc1ccc(Cl)cc1Cl`, the AC50 in [1] was 27.7 µM (active). Also, the compound was called inactive in assay [2], in [3], in assay [4], in assay [5], in [20] and in [6]. For the same compound, the result in assay [7], in assay [8], in assay [9], in assay [10], in assay [11] and in assay [12] was inactive. The compound was classed as inactive in assay [13], in assay [14], in assay [15], in assay [17], in [18] and in assay [19].

Regarding `CC[C@H](C)[C@H]1O[C@]2(C=C[C@@H]1C)C[C@@H]1C[C@@H](C/C=C(\C)[C@@H](O[C@H]3C[C@H](OC)[C@@H](O[C@H]4C[C@H](OC)[C@@H](O)[C@H](C)O4)[C@H](C)O3)[C@@H](C)/C=C/C=C3\CO[C@@H]4[C@H](O)C(C)=C[C@@H](C(=O)O1)[C@]34O)O2` (tested in a mixture with another compound), the outcome in assay [1], in assay [7] and in [13] was inactive. For the same compound, the AC50 in assay [2] is 6 µM (active); in assay [3], 8.68 µM (active); in assay [4] it was 10.2 µM (active); in assay [5], 15 µM (active); in [6], 7.09 µM (active); in assay [8], 7.66 µM (active). Besides, the AC50 in assay [9] is 9.57 µM (active); in assay [10], 44.2 µM (active); in assay [11], 19 µM (active); in assay [12], 16.2 µM (active); in [14] it was 16 µM (active); in [15], 13.6 µM (active). In addition, the AC50 in assay [16] is 11.6 µM (active); in [17], 18.6 µM (active); in [18], 13.9 µM (active); in [19], 16.8 µM (active).

The record behind these values is PubChem BioAssay (EPA / NIEHS).
